# This is a sample that favours compounds with a hit; in the whole collection about 2.4% have one here.
# FEN1 inh: blocks human flap endonuclease 1; P39748; Recombinant FEN1 flap cleavage, fluorescence, 15 min; Potency, µM (titrated, usually from 114 µM), for the others: at the top dose activity change, negative = inhibition, usual class: inhibitors; 390,000 tested, 0.35% active; note: potency is the fitted concentration of half-maximal effect; % is set by controls: 0 for no effect and ±100 for the full control effect; nearly all actives have a fitted effect of over 65% in size
#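 Nuclease activity of 10 nM FEN1 was measured after 15 min of room-temperature exposure to titrated compounds, by adding 50 nM flap substrate and reading plates at 0 and 15 min.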
# Pol beta inh: blocks human DNA polymerase beta activity; Potency, µM (titrated, usually from 114 µM), inactives show at the highest dose activity change, negative = inhibition, usual class: inhibitors; AID 485314; Pol beta primer extension/strand displacement, fluorescence kinetic; 340,000 tested, 1.3% active; note: potency is the fitted concentration of half-maximal effect; % is set by controls: 0 for no effect and ±100 for the full control effect
#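 Reaction started by 50 nM substrate onto compound-treated Pol beta (10 nM, 15 min preincubation, room temperature); plates read at 0 min and 10 min. Normalized concentration-effect data fitted by four-parameter Hill equation.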
# Pol eta inh-1: blocks human DNA polymerase eta activity; Potency, µM (doses to about 114 µM), for the others: at the highest dose activity change, negative = inhibition, usual class: inhibitors; recombinant Pol eta, fluorescent DNA replication assay; 390,000 tested, 1.2% active; Q9Y253; note: potency is the fitted concentration of half-maximal effect; % is set by controls: 0 for no effect and ±100 for the full control effect
#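 Pol eta at 10 nM preincubated with compounds 15 min at room temperature; reaction started with fluorescent substrate (50 nM final) and read kinetically at 0 and 10 min.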
# Pol kappa inh-1: blocks human DNA polymerase kappa activity. purified Pol kappa, fluorescent DNA synthesis assay, 10 min. 400,000 tested, 0.53% active. Potency, µM (series often up to 107 µM), for inactives: at the top dose activity, negative = inhibition, actives largely listed as inhibitors. Q9UBT6; note: potency is the fitted concentration of half-maximal effect; % is set by controls: 0 for no effect and ±100 for the full control effect
#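 Pol kappa 10 nM + cpd, 15 min RT; start w/ substrate 50 nM final; fluorescence kinetic read, 0 and 10 min. Neg ctrl: buffer, no enzyme.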
# WRN inhibitor: inhibitors of human WRN helicase; AID 651768; Potency, µM (series often up to 114 µM), for inactives: at the top dose activity change, negative = inhibition, most hits filed as inhibitors; 360,000 tested, 0.46% active; Q14191; WRN helicase unwinding, fluorescent forked duplex, kinetic; note: potency is the fitted concentration of half-maximal effect; % is set by controls: 0 for no effect and ±100 for the full control effect; nearly all actives have a fitted effect of over 55% in size
#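 Enzyme (20 nM final) and test compound sit together 15 min at room temperature before substrate addition. Substrate is a single-forked duplex oligonucleotide (100 nM) labelled with fluorophore and quencher, with 2 mM ATP; helicase unwinding raises red fluorescence, read kinetically.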
# Pol iota inh: inhibitors of human DNA polymerase iota; 390,000 tested, 1% active; AID 588590; Pol iota fluorescent replication assay, 10 min; Potency, µM (series often up to 115 µM), for the others: at the top dose activity, negative = inhibition, actives largely listed as inhibitors; note: potency is the fitted concentration of half-maximal effect
#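 Pol iota at 10 nM preincubated 15 min with compounds at room temperature; reaction started with fluorescent substrate, 50 nM final. Fluorescence read kinetically at 0 and 10 min; buffer-only wells as negative control.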
# GALK inh confirm: galactokinase (human) inhibition, confirmation. shares compounds with Pol eta inh-1. purified GALK, Kinase-Glo ATP depletion luminescence. Potency, µM (series often up to 115 µM), inactives show at the highest dose activity, negative = inhibition, hits mostly inhibitors. 150 tested, 70% active. AID 2015
# GALK redox cs: generates H2O2 by redox cycling, flagging GALK artifacts; shares compounds with Pol eta inh-1; Phenol red-HRP H2O2 redox cycling, absorbance 600 nm; 150 tested, 40% active; Potency, µM (doses to about 115 µM), for the others: top-dose activity change, negative = H2O2 signal, actives largely listed as inhibitors
# HEK293 viability: reduces HEK-293 cell viability in GALK counter-screen; shares compounds with Pol eta inh-1; HEK-293 viability, ATP luminescence (CellTiter-Glo), 24/48 h; Potency, µM (series often up to 46.1 µM), for inactives: at the highest dose activity change, negative = cytotoxicity, hits mostly inhibitors; 170 tested, 10% active; AID 2547; note: potency is the fitted concentration of half-maximal effect; % is set by controls: 0 for no effect and ±100 for the full control effect
# Pol kappa inh-2: confirmation of human DNA polymerase kappa inhibitors; shares compounds with Pol eta inh-1; Potency, µM, actives largely listed as inhibitors; purified Pol-kappa, fluorescent strand-displacement substrate; 920 tested, 76% active; AID 720501; note: potency is the fitted concentration of half-maximal effect
# Pol eta inh-2: confirmation of human DNA polymerase eta inhibitors | shares compounds with Pol eta inh-1 | Pol eta primer extension, TAMRA/BHQ fluorescence, 10 min | Potency, µM, most hits filed as inhibitors | 2,600 tested, 64% active | AID 720502; note: potency is the fitted concentration of half-maximal effect
# Numbers without * were called inactive; ? = inconclusive; . = no result given; [ ] = dose if it differs, or a comment. Calls come from the whole dose curve; as a rule, active = well fitted curve in the direction sought with a large enough effect; inconclusive = small, poorly fitted or top-dose-only effect, or another doubt; inactive = no such curve, though single readings can be large; an effect the other way counts as inactive or inconclusive.
SMILES,FEN1 inh,Pol beta inh,Pol eta inh-1,Pol kappa inh-1,WRN inhibitor,Pol iota inh,Pol eta inh-2,others
COc1ccc(C(=O)CSc2cc(C)[nH]c(=O)n2)cc1,-11.5%,5.62µM*,20µM*,79.4µM*,-3.2%[11.6 µM],?,?,
O=C(O)CCN1C(=O)/C(=C\c2ccncc2)SC1=S,-2.0%,1.3%,1.6%,8.3%,6.5%,46.0%,.,
COc1ccc(-c2n[nH]c3c2C(c2ccc(Cl)cc2Cl)NC3=O)cc1 (stereo not drawn),-23.9%,6.6%,-8.0%,-17.3%,.,-10.5%,.,
Cc1cccc(Nc2ccccc2C(=O)OCC(=O)NCc2ccco2)c1C,1.5%,1.0%,79.4µM*,-9.2%,-19.0%[57.1 µM],?,?,
S=c1[nH]nc(-c2cc(-c3ccccc3)n[nH]2)n1/N=C/c1ccc(Br)s1,?,17.8µM*,?,?,-13.7%[11.6 µM],22.4µM*,?,Pol kappa inh-2=42.3*
COc1cc(OC)c(OC)cc1/C=C/c1nccc2ccccc12,?,.,.,-21.3%,.,?,.,
COc1cc(OC)c(OC)cc1/C=C/c1nc2ccccc2o1,-4.8%,.,.,-6.8%,.,27.0%,.,
CCC(=O)N1c2nc(-c3ccco3)nn2C2(CCCCC2)[C@@H]2CCCC[C@@H]21,-3.6%,3.2%,2.4%,-1.8%,.,12.0%,.,
COc1ccc(OC)c(CCNC(=O)c2ccc3c(=O)[nH]c4c(C(=O)NC(C)C)sc(=S)n4c3c2)c1,-23.6%,8.3%,15.8µM*,-16.4%,-20.6%[11.6 µM],-12.6%,42.6*,
Cn1cc(S(=O)(=O)c2ccccc2)c(=O)c2cc(F)c(N3CCN(c4ccc(F)cc4)CC3)cc21,-8.4%,7.1%,-17.4%,-12.2%,.,-15.1%,.,
CNC(=O)c1c[nH]c2ccc(S(=O)(=O)Nc3cccc(Cl)c3C)cc2c1=O,-8.7%,31.6µM*,?,?,.,?,?,Pol kappa inh-2=21.2*
O=C(NCc1ccco1)c1ccc(C(F)(F)F)cc1,-16.4%,-5.6%,-8.5%,-0.2%,-5.5%,9.6%,.,
Cc1ccn2cc(CC(=O)O)nc2c1,6.1%,12.6µM*,14.1µM*,?,-9.4%,?,67.5*,
Cc1noc(C)c1S(=O)(=O)Nc1ccc(C(=O)Nc2ccc(OC(F)(F)F)cc2)cc1,-4.4%,33.5%,-16.5%,3.9%,-2.9%[57.1 µM],11.3%,.,GALK inh confirm=33.5µM*;GALK redox cs=1.1%;HEK293 viability=?
COC(=O)C1C2C=CC3(CN(c4cccc(C)c4)C(=O)C13)O2 (stereo not drawn),1.9%,-27.7%,35.5µM*,-25.0%,?,?,?,
Cc1ccc(C(=O)COC(=O)c2cc(=O)[nH]c3ccccc23)cc1C,-12.9%,5.6%,50.1µM*,-14.2%,-8.1%[11.6 µM],26.3%,67.5*,
CC(C)c1ccc(NS(=O)(=O)c2ccc3[nH]cc(C(=O)N4CCCC4)c(=O)c3c2)cc1,-14.7%,?,?,?,.,79.4µM*,42.6*,

# Source: PubChem BioAssay (National Center for Advancing Translational Sciences (NCATS))
